# Screens: PubChem BioAssay, several laboratories
# D1 mod – allosterically modulates the human D1 dopamine receptor. B-score at 10 µM. actives 5.9% (n = 58,000). HEK293 D1, CRE-luciferase, dopamine EC30 potentiation; actives deviate in either direction;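 active means luminescence count or its row- and column-corrected plate score outside the 99.7% band of the plate's sample wells, on either side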
# HePTP inh – inhibitors of human HePTP phosphatase; P35236; recombinant HePTP phosphatase activity, OD absorbance; inhibition, % at 20 µM; actives 0.64% (n = 110,000); in the data active means inhibition above about 50%;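 further: plate controls were vehicle for no effect and reference inhibitor for full effect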
# PLAP act – activators of human placental alkaline phosphatase | AID 696 | P05187 | activation fold at 20 µM | actives 1.2% (n = 96,000) | purified PLAP enzyme, luminescent substrate read-out; hits give high values; in the data active means activation fold above about 2
# Target sequence (P05187 whole entry, looked up): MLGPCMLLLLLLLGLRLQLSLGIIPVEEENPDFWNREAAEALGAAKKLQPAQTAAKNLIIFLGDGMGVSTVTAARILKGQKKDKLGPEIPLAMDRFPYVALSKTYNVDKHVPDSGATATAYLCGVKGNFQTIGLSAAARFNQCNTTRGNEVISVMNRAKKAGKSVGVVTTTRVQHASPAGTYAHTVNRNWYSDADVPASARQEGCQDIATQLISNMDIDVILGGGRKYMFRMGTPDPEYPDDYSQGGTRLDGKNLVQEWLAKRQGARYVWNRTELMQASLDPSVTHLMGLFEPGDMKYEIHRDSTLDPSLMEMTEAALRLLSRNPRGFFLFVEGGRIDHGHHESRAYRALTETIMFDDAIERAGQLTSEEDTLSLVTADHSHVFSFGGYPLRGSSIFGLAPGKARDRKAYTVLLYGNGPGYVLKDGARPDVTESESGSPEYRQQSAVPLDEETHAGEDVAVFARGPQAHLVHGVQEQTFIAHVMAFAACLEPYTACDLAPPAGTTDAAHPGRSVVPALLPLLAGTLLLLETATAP
# Candida biofilm – kills Candida albicans biofilms | C. albicans biofilm + clotrimazole, Alamar Blue | inhibition, % at 6 µM | actives 0.14% (n = 85,000);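 active means inhibition above 20%; inactive means inhibition below 20%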;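 further: preformed 24 hr biofilms exposed to compound for 48 hr; 0% = biofilm without compound and 100% = blank killed by clotrimazole plus chlorhexidine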
# TNAP act DEA – human TNAP activation, intermediate phosphate acceptor; P05186; purified TNAP, CDP-star luminescence, 100 mM DEA, 30 min; hits give high values; scale: 0 levamisole-inhibited, 1 vehicle-only enzyme; activation factor at 20 µM; AID 813; 64,000 tested, under 10 active;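 active means activation factor of at least 2 at 20 µM, relative to controls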
# hDAT+cocaine – modulates human dopamine transporter uptake under cocaine; actives 1.3% (n = 110,000); AID 449768; Q01959; B-score at 10 µM; LLC-PK1 hDAT cells, [14C]-dopamine uptake with cocaine IC80; actives deviate in either direction;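 active means Z score or B-score, a plate-position-corrected score, falls beyond the plate's 99.7% confidence bounds, in either direction; inactive means both scores lie inside the 99.7% bounds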;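 further: scored against the spread of the other compound wells on the same plate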
# D1 mod confirm – D1 receptor (human) allosteric modulation, confirmed. luminescence at 10 µM. HEK293 D1 CRE-luciferase, dopamine EC30 potentiation; hits give high values. shares compounds with D1 mod. actives 88% (n = 2,200);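 active means luminescence in either of two replicates above the same-plate mean plus 3 SD of the low-dose dopamine control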
# D1 ag no DA – D1 (human) signaling in absence of dopamine. shares compounds with D1 mod. HEK293 D1 CRE-luciferase, luminescence, no dopamine; hits give high values. luminescence at 10 µM. actives 0.8% (n = 1,900). AID 646; in the data active means luminescence above about 3900
# Isoprot counter – isoproterenol response counter-screen activity for D1 modulators | shares compounds with D1 mod | HEK293 D1 CRE-luciferase, isoproterenol EC30 counter-screen; hits give high values | luminescence at 10 µM | actives 63% (n = 2,200);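 active means luminescence in either replicate above plate mean of wells with a partly effective reference agonist dose plus 3 SD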;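 further: isoproterenol raises cAMP through native beta-adrenoceptor Gs so signal bypasses D1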
# * hit, by the source's call; . = not tested or not shown. Only a selection was taken, and hits are over-represented in it overall.
SMILES,D1 mod,HePTP inh,PLAP act,Candida biofilm,TNAP act DEA,hDAT+cocaine,D1 mod confirm,D1 ag no DA,Isoprot counter
CC(C)n1c(SCC(=O)Nc2ccccc2N2CCOCC2)nc2c1c(=O)n(C)c(=O)n2C,.,.,.,-8.5,.,-0.932,.,.,.
O=c1c2ccccc2nc(/C=C/c2cccc(Br)c2)n1Cc1ccccc1,.,-12.1,.,.,.,.,.,.,.
CCCCc1nc2n[nH]c(N)c2c2c1CCC2,7.93*,-7.1,1,6.9,0.9,0.0966,22688*,1740,6660*
CCOC(=O)c1c(CC(C)C)csc1NC=O,16.8*,6.3,1,-3.7,0.9,1.03,12684*,1528,4296*
Cc1cc(C(=O)CSc2nc3ccccc3o2)c(C)n1CC1CCCO1 (stereo not drawn),.,.,0.9,5.7,.,-0.305,.,.,.
CCC(=O)N1CCc2cc(S(=O)(=O)NCCC(=O)NC3CCCc4ccccc43)ccc21 (stereo not drawn),3.82*,2.5,1,1.9,1,0.0258,8544*,1768,2752
CCOC(=O)N1CCN(S(=O)(=O)c2ccc3c(c2)CCN3C(=O)C2CCC2)CC1,3.25*,7.8,0.8,2.4,0.9,0.888,7472*,1692,3316
COc1cc(OC)c(OC)cc1CN1CCN(Cc2cc(OC)c(OC)cc2Br)CC1,.,-13.2,.,.,.,.,.,.,.
CCn1c(SCC(=O)Nc2ccccc2N2CCCCC2)nc2c1c(=O)n(C)c(=O)n2C,3.94*,13.2,1.2,2.4,0.9,0.0365,6828*,1584,2528
Cc1nc2ccc(CCO)cc2s1,6.36*,11.1,.,10.7,0.9,0.27,7448*,1588,3192
CC(=O)NS(=O)(=O)c1ccc(NC(=O)Nc2cccc(Cl)c2)cc1,.,-18.1,.,.,.,.,.,.,.
Cc1cc(-c2ccccc2)nc2cc(C(N)=O)nn12,9.44*,9.2,.,.,0.9,-0.0645,9500*,1480,3836*
Cc1ccc(Nc2nc(N)nc(CSc3nnnn3-c3ccccc3)n2)cc1,7.08*,-8.8,1,6.8,1,-0.169,9096*,.,2572
Cc1cccc(-n2c(=O)[nH]c3c(C(N)=O)nc(C(C)C)nc32)c1,5.53*,.,.,1.4,.,0.483,10016*,1376,3232
CN=C1SC(CC(=O)Nc2sc(C)c(C)c2C(=O)OC)C(=O)N1C (stereo not drawn),3.44*,5.7,1.5,6.0,1,-0.131,8820*,1856,3312*
CCCCCn1c(SCCOCC)nc2c1c(=O)[nH]c(=O)n2C,9.56*,5.4,1.1,9.1,0.9,-0.0621,20192*,1580,5400*
COC(=O)c1ccc(Oc2nc(C)cc(Oc3ccccc3)n2)cc1,0.374,10.6,.,.,1,1.26,.,.,.
O=C(C1CC1)N1CCc2cc(S(=O)(=O)N(CCO)Cc3ccccc3)ccc21,4.16*,-1.5,.,-3.8,0.9,-1.82,15244*,1640,3736*
O=C1N/C(=N/c2ccccn2)SC1Cc1ccccc1 (stereo not drawn),4.55*,7.2,1.6,2.4,0.9,0.00569,9704*,1888,2576
CCOc1ncccc1C(=O)Nc1ccc(Cl)cc1,2.48*,10.6,1,.,0.8,-0.392,12668*,1652,3184*
CCN1C(=O)c2cccc3c(S(=O)(=O)Nc4ncccc4C)ccc1c23,7.89*,5.8,1.2,.,1,1.82,9156*,1492,4368*
CCCc1[nH]nc2c1C(c1ccc(OC)cc1OC)C(C#N)=C(N)O2 (stereo not drawn),7.68*,8.4,1.6,.,1,2.04,14308*,1416,4880*
CCCC(=O)c1ccc(N2CCN(S(=O)(=O)c3ccccc3)CC2)c(F)c1,4.8*,0.9,0.9,2.5,0.9,-1.73,4444,1352,2460
CCCn1c(-c2cccs2)nc2nc3ccccc3nc21,.,.,0.9,4.6,.,0.59,.,.,.
CC(C)N(Cc1ccccc1)C(=O)/C=C/c1cccc([N+](=O)[O-])c1,.,-10.6,.,.,.,.,.,.,.
SMILES,D1 mod,HePTP inh,PLAP act,Candida biofilm,TNAP act DEA,hDAT+cocaine,D1 mod confirm,D1 ag no DA,Isoprot counter
COc1ccc(CCNC(=O)CSc2nnnn2-c2ccccc2)cc1,0.139,6.5,1.1,4.2,1,1.43,.,.,.
Cc1onc(-c2ccccc2Cl)c1C(=O)NCCc1nc2ccccc2[nH]1,.,-1.4,.,.,.,.,.,.,.
CCOC(=O)C1=C(C)N=c2s/c(=C\c3ccc(I)cc3)c(=O)n2C1c1ccc(OC)c(OC)c1 (stereo not drawn),.,5.0,.,.,.,.,.,.,.
CCCCN1C(=O)/C(=C/c2cccc3ccccc23)SC1=S,.,-6.2,.,.,.,.,.,.,.
Cc1cc(-c2ccco2)n(-c2ccccc2)n1,5.9*,-0.1,1.2,8.6,0.9,-0.842,13928*,1688,3296*
C=CCNc1nc2c(c(=O)[nH]c(=O)n2C)n1CCCCC,6.62*,.,0.9,5.1,.,0.824,23492*,1616,4432*
CC(C)(C)c1ccc(C(CC(=O)c2ccc(Br)cc2)S(=O)(=O)c2ccccc2)cc1 (stereo not drawn),.,6.3,.,.,.,.,.,.,.
CCCc1nc2scc(-c3ccccc3)c2c(=O)n1N,5.96*,3.5,1,.,0.9,0.188,8892*,1584,2476
O=C(Nc1ncc(Cc2cccc(C(F)(F)F)c2)s1)c1ccccc1Br,.,-9.1,.,.,.,.,.,.,.
COc1ccc(C(=O)O)cc1NC(=O)CC(=O)c1ccc([N+](=O)[O-])cc1,.,-15.8,.,.,.,.,.,.,.
C=C(C)CN1CCN(c2c(CCC#N)c(C)c(C#N)c3nc4ccccc4n23)CC1,5.38*,7.6,1,9.1,1,-0.485,11364*,1768,3016*
COc1ccc2ccccc2c1C=Nc1ccc(S(N)(=O)=O)cc1,.,-15.9,.,.,.,.,.,.,.
Cc1nnc2sc(-c3ccncc3)nn12,-0.584,-1.8,1.1,1.2,0.9,-0.351,.,.,.
CC(=O)NC1(c2ccccc2)CCN(c2nc(C)cc(C)n2)CC1,3.45*,5.2,1.7,2.1,0.8,-1.55,7128,1700,2652
CCCc1nc2ccccc2c2nc(N)nn12,27.3*,9.3,1.1,3.2,0.9,-0.122,19312*,1684,6464*
COc1ccccc1CNC(=O)C(OC)c1ccccc1 (stereo not drawn),.,5.7,.,.,.,.,.,.,.
CCn1nccc1C(=O)Nc1cc(Cl)ccc1Cl,2.28*,3.0,0.9,7.5,0.9,0.217,7456*,1536,3260*
COC(=O)c1cc(C)sc1NC(=O)c1cccnc1,5.44*,5.6,1,0.5,0.9,-0.572,16836*,1548,3924*
COc1ccccc1OCC(=O)Nc1ccc(S(=O)(=O)NC(C)=O)cc1,-1.1,-1.3,1.7,5.6,1,-0.311,.,.,.
COc1ccccc1N1CCN(C(c2ccc(F)cc2)c2nnnn2C(C)C)CC1 (stereo not drawn),-0.665,8.6,1.2,4.7,0.9,-0.0597,.,.,.
CCn1c(=O)c2ccccc2n2c(SCC(=O)NCc3cccs3)nnc12,4.69*,-8.4,1.1,5.1,0.9,0.302,7672,1452,2552
